KB-V1 cytotox = qHTS assay for MDR1-selective chemotherapeutics: Primary screen using the drug-selected MDR subline cells KB-V1; KB-V1 MDR cells viability, CellTiter-Glo, 72 h; Potency, µM (series often up to 46.1 µM), usual class: cytotoxic; 400,000 tested, 3.4% active; note: % is set by controls: 0 for no effect and ±100 for the full control effect; nearly all actives have a fitted effect of over 60% in size
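Cytotoxicity toward P-gp-expressing KB-V1 cells was determined as loss of CellTiter-Glo luminescence after 72 h at 37 degrees C. Compounds were tested in quantitative HTS format across a concentration range, with curves fitted to normalized data.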
HT1080-NT tox = qHTS for induction of synthetic lethality in tumor cells producing 2HG: qHTS for the HT-1080-NT fibrosarcoma cell line. HT-1080-NT fibrosarcoma viability, CellTiter-Glo ATP luminescence, 48 h. Potency, µM (top dose mostly 46.1 µM), inactives show at the top dose activity, negative = less viability, usual class: cytotoxic. AID 686970, 2013. 360,000 tested, 1.6% active;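 note: NT is the 2HG producing partner of a matched IDH1 knockdown line; 0% = DMSO-treated cells and -100% = media-only wells without cells; nearly all actives have a fitted effect of over 55% in size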
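HT-1080-NT fibrosarcoma cells (2HG-overproducing), 750 cells/well in RPMI with 5% FBS, dosed after 2 h and incubated 48 h at 37C. CellTiter-Glo luminescence normalized to DMSO and no-cell wells; concentration-response curves fitted and classed.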
MCF10A rerep = A quantitative high throughput screen for small molecules that induce DNA re-replication in MCF 10a normal breast cells. MCF 10A DNA re-replication, Hoechst nuclear intensity, 48 h. Potency, µM (series often up to 46.1 µM), without a hit: at the top dose activity, positive = re-replication, usual class: activators. 350,000 tested, 2.9% active. AID 624296, 2012; note: % of control where 0% means no effect; nearly all actives have a fitted effect of over 50% in size
SW480 rerep = A quantitative high throughput screen for small molecules that induce DNA re-replication in SW480 colon adenocarcinoma cells. SW480 DNA re-replication, Hoechst DNA content imaging, 48 h. Potency, µM (series often up to 46.1 µM), for the others: at the top dose re-replication activation, most hits filed as activators. 340,000 tested, 1.8% active; note: % of control where 0% means no effect; nearly all actives have a fitted effect of over 55% in size
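Treated cells incubate 48 hr (37 C, 5% CO2), are stained 40 min with Hoechst, and nuclear fluorescence is enumerated; a rise in nuclei with high DNA signal marks re-replication.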
HT1080 IDH1KD tx = qHTS for induction of synthetic lethality in tumor cells producing 2HG: qHTS for the HT-1080-IDH1KD cell line | Potency, µM (top dose mostly 46.1 µM), without a hit: at the highest dose activity, negative = toxicity, most hits filed as cytotoxic | HT-1080 IDH1 knockdown viability, ATP luminescence, 48 h | AID 686971, 2013 | 360,000 tested, 2% active;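 note: 0% = DMSO wells and -100% = cell-free medium wells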
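Assay cells: HT-1080 with IDH1 knockdown, 750 per well, RPMI/5% FBS. Exposure: 48 h at 37 °C following 2 h pre-incubation. Read: CellTiter-Glo luminescence; fitted concentration-response, curve class assigned.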
KB-3-1 tox = qHTS assay for MDR1-selective chemotherapeutics: Primary screen using the parental adenocarcinoma cell KB-3-1; KB-3-1 viability, CellTiter-Glo ATP luminescence, 72 h; Potency, µM (titrated, usually from 46.1 µM), usual class: cytotoxic; 400,000 tested, 1.4% active; AID 1347075, 2019; note: % is set by controls: 0 for no effect and ±100 for the full control effect; nearly all actives have a fitted effect of over 60% in size
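72 h, 37 °C compound treatment of KB-3-1 parental cells; CellTiter-Glo added, 10 min, luminescence read. Data corrected against DMSO-only plates and normalized before curve fitting.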
* hit, by the source's call; i = inactive; ? = inconclusive; . = not tested or not shown; [ ] = dose if it differs, or a comment. Sampled rows, rich in hits. Any-hit rate of the full collection: about 8%. Calls come from the whole dose curve; as a rule, active = well fitted curve in the direction sought with a large enough effect; inconclusive = small, poorly fitted or top-dose-only effect, or another doubt; inactive = no such curve, though single readings can be large; an effect the other way counts as inactive or inconclusive. Potency is the fitted concentration of half-maximal effect.

SMILES	KB-V1 cytotox	HT1080-NT tox	MCF10A rerep	SW480 rerep	HT1080 IDH1KD tx	KB-3-1 tox
O=C(NC1CCCCCC1)C(=S)N1CCOCC1	i	2.6%	-2.6%	-6.3%	2.9%	i
Cc1ccc(NC(=S)N(CCCN2CCOCC2)Cc2ccco2)cc1Cl	i	1.6%	4.8%	-1.3%	-1.1%	i
CCC1=Nc2cc(C(=O)NC3CCCC3)ccc2Sc2ccc(Cl)cc21	2.91µM*	.	.	.	.	5.8µM*
COc1cccc(C(=O)Nc2ccccc2)c1	i	6.2%	-1.7%	-0.6%	-3.3%	i
Cc1cc(C)n(NC(=S)NC2CCCC2)c(=O)c1C#N	i	-3.6%	23.1µM*	?	-3.2%	i
CC1CCc2onc(C(=O)NCc3ccco3)c2C1 (stereo not drawn)	?	18.4µM*	?	?	13µM*	?
O=C(N/C(=C/c1ccccc1Cl)C(=O)N1CCOCC1)c1ccccc1	i	3.0%	14.9%	-2.6%	-0.5%	i
NC(=O)Cn1c(=O)n(CCc2ccccc2)c(=O)c2c3c(sc21)CCCC3	4.11µM*	11.5%	-5.6%	?	-3.3%	i
Cc1[nH][nH]c(=O)c1N=Nc1ccc(F)cc1	i	6.2%	-5.6%	-13.1%	10.0%	i
O=Cc1ccc(Sc2nnc(-c3ccccc3)o2)c([N+](=O)[O-])c1	?	?	2.91µM*	?	-24.2%	?
O=C1c2ccccc2C(Nc2cccc(C(F)(F)F)c2)N1Cc1ccco1 (stereo not drawn)	?	-23.8%	1.1%	-0.2%	?	i
O=C(NCCOC(=O)c1ccc(F)cc1)c1ccc(F)cc1	i	-1.9%	2.3%	-7.6%	-1.7%	i
Cc1ccc(NC(=S)NC2CCN(Cc3ccccc3)CC2)cc1	?	7.8%	6.3%	-1.9%	8.9%	i
CCOc1cc(C(=S)N2CCOCC2)ccc1OC(=O)c1ccccc1	i	-1.3%	-8.7%	-1.6%	2.7%	i
CN(CC(=O)N1CCN(c2ccccn2)CC1)S(=O)(=O)c1ccc(Br)cc1	i	1.3%	0.0%	-1.2%	5.6%	i
C[C@]12CCC(=O)C=C1CCC1C2CC[C@@]2(C)C1CCC21OCCO1 (stereo partly drawn)	?	?	20.6µM*	20.7%	-0.9%	i
Cc1ccc(NC(=S)NC(=O)c2ccc(F)cc2)cc1S(=O)(=O)Nc1cccc(Cl)c1	7.31µM*	6.51µM*	2.59µM*	3.66µM*	2.91µM*	5.17µM*
Brc1ccc(-c2nnc(-c3ccccc3)c(N3CCSCC3)n2)cc1	?	-12.5%	5.9%	-3.3%	-9.8%	i
Cc1ccc(N2C(=O)CSC23C(=O)N(CC(=O)NC2CCCCC2)c2ccccc23)cc1 (stereo not drawn)	18.4µM*	.	.	.	.	i
COc1cc(CN2C[C@@H](CO)O[C@@H](n3cnc4c(NC5CC5)ncnc43)C2)cc(OC)c1OC	i	25.4%	.	.	20.1%	i
O=C(CCCOc1ccccc1)NC1CCCc2ccccc21 (stereo not drawn)	18.4µM*	0.0%	16.5%	4.4%	-3.5%	i
CC(NC(=O)COC(=O)c1cc(NS(=O)(=O)c2ccc(Cl)c([N+](=O)[O-])c2)ccc1O)C1CC2CCC1C2 (stereo not drawn)	i	?	6.51µM*	9.2µM*	?	i
Cc1cc(CSc2ccccc2)ccc1NC(=O)c1ccc(Cl)c([N+](=O)[O-])c1	i	-8.1%	18.4µM*	-6.2%	-13.2%	i
Cn1c2ccccc2c2n[nH]c(=S)nc21	6.51µM*	-0.1%	?	-0.1%	14.3%	?
COc1cc(NC(=O)Nc2cccc(Cl)c2)c(OC)cc1NC(=O)CN1CCCCC1	?	?	?	?	20.6µM*	?
SMILES	KB-V1 cytotox	HT1080-NT tox	MCF10A rerep	SW480 rerep	HT1080 IDH1KD tx	KB-3-1 tox
CC1CC(=O)c2c(cc3c(-c4c(O)cc(O)c5c(O)c6c(cc45)OC(C)CC6=O)c(O)cc(O)c3c2O)O1 (stereo not drawn)	?	4.61µM*	?	6.51µM*	5.17µM*	?
Oc1c(Br)cc(Br)cc1/C=N/NC(=S)N[C@H]1CC2C=CC1C2 (stereo partly drawn)	?	?	5.8µM*	?	20.6µM*	?
CCOC(=O)c1ccc(NC(=O)CCc2nc(-c3ccccc3Cl)no2)cc1	i	?	?	?	?	?
O=C(CCc1ccc(O)cc1)NN=Cc1ccc2c(c1)OCO2	i	?	.	.	5.8µM*	?
CN(c1ccccc1)S(=O)(=O)c1ccc(C(=O)Nc2nnc(-c3ccco3)o2)cc1	?	-14.9%	2.7%	20.6µM*	?	?
CCOc1cc(/C=C2\CCn3c2nc2cc(Cl)ccc2c3=O)ccc1O	i	-9.1%	13µM*	10.3µM*	-10.7%	i
COc1nc(C#N)nc(N2CCCC2)n1	i	.	.	.	.	i
O=C(c1ccc(Br)cc1)c1cc([N+](=O)[O-])ccc1N1CCCCC1	?	1.84µM*	?	?	2.06µM*	1.03µM*
COc1cccc(C2=NOC(C(=O)NCc3ccc(F)cc3)C2)c1 (stereo not drawn)	?	-23.9%	0.731µM*	-8.2%	?	i
O=C(OCC(=O)N1CCCCCC1)c1ccc([N+](=O)[O-])cc1Cl	i	-1.1%	0.82µM*	-15.6%	11.5%	i
COc1ccc(-n2nnnc2SCC(=O)N2CCCC2=O)cc1	i	-6.9%	-1.6%	?	0.8%	i
CN1/C(=C\C(=O)C[n+]2cccc(Br)c2)C(C)(C)c2ccccc21	i	-27.8%	7.3%	1.9%	-43.1%	?
NC(=O)C1CCCN(C(=O)CNC(=O)C23CC4CC(CC(C4)C2)C3)C1 (stereo not drawn)	i	-0.5%	-0.3%	-5.7%	-3.6%	i
CCOc1ccc(NS(=O)(=O)c2ccc(NC(=S)NC(=O)CC(C)C)cc2)cc1	?	?	?	?	-5.3%[9.24 µM]	i
CCCN(C(=O)c1cc(S(=O)(=O)N2CCN(CC)CC2)ccc1Cl)C1CCS(=O)(=O)C1 (stereo not drawn)	i	-4.1%	-5.2%	-3.6%	-2.6%	i
CCCN(CCC)CCNC(=O)c1cc(-c2ccc(Br)s2)nc2ccccc12	i	.	.	.	.	i

Screening data (PubChem BioAssay)
